# From the supplement of paper PMC6555819
# Legend:
# Assay in all cases: PBM binding z-score (relative to random genomic background probes); higher = stronger binding; sequences stand for … in GC…GCGATTGACAGCGTAGAATGAAGG
# [1] = system: FXR:RXRa (NR concentration 270 nM, RXRa partner concentration 90 nM)
# Outline: (§1)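 Scanned fluorescence from custom Agilent 4×180K protein-binding microarrays was regression-normalized. Binding z-scores use random background probes as reference. Ligand-free nuclear receptor dimers were incubated on the arrays for 1 h and detected with antibodies against each partner (one per run).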
# [2] = system: LXRa:RXRa (NR concentration 270 nM, RXRa partner concentration 90 nM)
# Outline: as §1
# [3] = system: LXRa homodimer (NR concentration 270 nM)
# Outline: as §1
# [4] = system: LXRb:RXRa (NR concentration 270 nM, RXRa partner concentration 90 nM)
# Outline: as §1
# [5] = system: LXRb homodimer (NR concentration 270 nM)
# Outline: as §1
# [6] = system: PPARa:RXRa (NR concentration 270 nM, RXRa partner concentration 90 nM)
# Outline: as §1
# [7] = system: PPARg:RXRa (NR concentration 180 nM, RXRa partner concentration 90 nM)
# Outline: as §1
# [8] = system: PPARg:RXRa 270nM:90nM, anti-RXR (NR concentration 270 nM, RXRa partner concentration 90 nM)
# Outline: as §1
# [9] = system: PPARg:RXRa 30nM:10nM, anti-RXR (NR concentration 30 nM, RXRa partner concentration 10 nM)
# Outline: as §1
# [10] = system: PPARg:RXRa 90nM:30nM, anti-RXR (NR concentration 90 nM, RXRa partner concentration 30 nM)
# Outline: as §1
# [11] = system: PPARg:RXRa DBDmut IVT, anti-RXR (DBD mutation: RXRa K156A/R161A, NR concentration 270 nM, RXRa partner concentration 90 nM)
# Outline: as §1
# [12] = system: PPARg:RXRa IVT, anti-PPARg (NR concentration 270 nM, RXRa partner concentration 90 nM)
# Outline: as §1
# [13] = system: PPARg DBDmut:RXRa IVT, anti-PPARg (DBD mutation: PPARg1 K132A/R137A, NR concentration 270 nM, RXRa partner concentration 90 nM)
# Outline: as §1
# [14] = system: PPARg DBDmut IVT, anti-PPARg (DBD mutation: PPARg1 K132A/R137A, NR concentration 270 nM)
# Outline: as §1
# [15] = system: PPARg homodimer (NR concentration 180 nM)
# Outline: as §1
# [16] = system: PXR:RXRa (NR concentration 270 nM, RXRa partner concentration 90 nM)
# Outline: as §1
# [17] = system: PXR homodimer (NR concentration 270 nM)
# Outline: as §1
# [18] = system: RARa:RXR (NR concentration 270 nM, RXRa partner concentration 90 nM)
# Outline: as §1
# [19] = system: RARa homodimer (NR concentration 270 nM)
# Outline: as §1
# [20] = system: RARb:RXRa (NR concentration 270 nM, RXRa partner concentration 90 nM)
# Outline: as §1
Sequence,PBM binding z-score [1],PBM binding z-score [2],PBM binding z-score [3],PBM binding z-score [4],PBM binding z-score [5],PBM binding z-score [6],PBM binding z-score [7],PBM binding z-score [8],PBM binding z-score [9],PBM binding z-score [10],PBM binding z-score [11],PBM binding z-score [12],PBM binding z-score [13],PBM binding z-score [14],PBM binding z-score [15],PBM binding z-score [16],PBM binding z-score [17],PBM binding z-score [18],PBM binding z-score [19],PBM binding z-score [20]
ACGGACAGGTGATGAAGGTAACTCAGGCTATCAT,0.169,-0.084,-0.0768,0.109,-0.152,0.276,0.712,0.0307,0.33,0.172,0.288,0.365,0.082,0.0676,0.411,0.11,0.211,0.174,0.939,0.745
TCTAGTTGGTCAAAGGACACACACTCGAAATGCG,1.06,0.757,0.232,1.05,0.181,2.19,4.59,5.5,4.95,5.8,2.42,2.63,1.26,0.871,1.9,0.659,0.4,1.1,1.12,2.02
TTACCAAGGTGAAGATCGTTGATCCCTCTGTAGA,0.339,0.08,-0.422,0.141,-0.815,1.14,0.457,0.958,0.156,0.575,1.37,1.92,0.401,0.0725,0.177,0.123,-0.895,0.533,-0.66,1.26
AGTCAAAGTTCAGGACGAGGTGACGTAAAGCACG,4.38,3.95,1.24,1.82,0.0614,3.67,4.83,5.11,2.14,4.25,-0.365,2.55,-0.0177,-0.0513,2.73,3.51,1.23,3.58,0.938,4.46
CCTCGGAGGACAAGAGGAGGTCAGAGCTGCCAGA,0.831,1.16,0.18,0.759,-0.815,1.62,0.27,-0.135,-0.865,-0.28,-0.0535,0.408,-0.899,-1.36,0.986,1.71,-0.0509,1.94,0.29,2.54
TATACAGGGTCAAAGGCCATAGTACGAATGTCGA,7.3,6.15,2.85,5.09,2.38,6.27,9.09,7.76,6.42,8.54,2.29,5.22,3.81,1.65,2.99,4.83,0.657,6.64,1.1,4.56
ATATGTAGGTTACATCCGGGTCATTCACGCTATG,2.44,4.66,1.9,3.31,1.26,4.8,6.27,5.48,2.76,4.79,7.63,7.57,6.55,5.07,5.81,4.01,1.48,4.11,1.52,2.41
ACATACAGGTGAGTGAAGGTAACTCAGCTGGACG,0.866,0.707,-0.217,-0.161,-0.321,1.21,1.28,0.814,0.519,0.883,2.31,2.03,0.417,0.188,0.393,0.304,-0.247,0.687,-0.0591,0.763
CTCGAAAGGTCGGTTGTGGTGAGTATACGGATAA,2.01,1.54,0.263,1.67,0.416,2.29,0.242,0.949,-0.0875,0.394,0.261,0.611,-0.0487,0.467,1.3,1.13,0.427,1.81,1.01,3.03
CGTCAACGTTCAAGGTAACGTAACAGAAAGCAGC,-0.152,-0.339,-0.374,-0.129,-0.566,-0.0131,0.721,-0.237,-0.128,-0.193,-0.333,0.375,-0.0516,-0.229,-0.442,-0.292,-0.379,-0.0345,-0.412,0.89
GCTCGGAGGACAGGGTCAGAGCTTTGTCCGTAGA,1.13,0.858,-0.746,0.906,-1.08,2.62,-0.204,0.469,-0.854,0.00374,-0.294,0.104,-1.35,-1.12,-0.0128,1.22,-0.77,2.28,-1.04,2.55
GGAACGAGGGCAGGTTGATAGCAGAGTTTGATGG,0.204,0.00952,-0.393,0.00491,-0.45,0.686,0.674,0.307,-0.182,0.0591,2.17,1.68,-0.931,-0.47,0.542,0.273,0.636,0.164,0.17,1.87
TCTGGTTGGTCACGGAGGTCACACACGACGGGTA,3.5,3.63,2.85,3.58,1.47,3.99,3.13,3.7,2.69,3.15,1.74,3.7,1.34,1.67,4.27,4.9,2.06,4.93,2,4
ATCTCTAGCTAAGACTCAGTTCAGTGAAGAACGC,0.167,0.272,0.317,-0.057,0.629,-0.233,-0.0864,-0.493,-0.13,-0.144,-0.0797,0.0403,0.405,0.581,0.595,0.728,1.14,0.508,0.699,0.0718
